Reference: PubChem BioAssay (Tox21)
Inconclusive results are not listed. A call without a number means that no potency is given here. Calls of active or inactive are those of the source. Unless noted, the call rests on the fitted dose curve; in most records, active means well fitted curve in the direction sought with a large enough effect in the repeat runs; inconclusive means weak or mixed curves; inactive means no such curve, though single readings can be large; an effect the other way counts as inactive or inconclusive.

Biological target: Androgen receptor (Homo sapiens) (UniProt P10275)
Sequence (P10275 whole entry, looked up): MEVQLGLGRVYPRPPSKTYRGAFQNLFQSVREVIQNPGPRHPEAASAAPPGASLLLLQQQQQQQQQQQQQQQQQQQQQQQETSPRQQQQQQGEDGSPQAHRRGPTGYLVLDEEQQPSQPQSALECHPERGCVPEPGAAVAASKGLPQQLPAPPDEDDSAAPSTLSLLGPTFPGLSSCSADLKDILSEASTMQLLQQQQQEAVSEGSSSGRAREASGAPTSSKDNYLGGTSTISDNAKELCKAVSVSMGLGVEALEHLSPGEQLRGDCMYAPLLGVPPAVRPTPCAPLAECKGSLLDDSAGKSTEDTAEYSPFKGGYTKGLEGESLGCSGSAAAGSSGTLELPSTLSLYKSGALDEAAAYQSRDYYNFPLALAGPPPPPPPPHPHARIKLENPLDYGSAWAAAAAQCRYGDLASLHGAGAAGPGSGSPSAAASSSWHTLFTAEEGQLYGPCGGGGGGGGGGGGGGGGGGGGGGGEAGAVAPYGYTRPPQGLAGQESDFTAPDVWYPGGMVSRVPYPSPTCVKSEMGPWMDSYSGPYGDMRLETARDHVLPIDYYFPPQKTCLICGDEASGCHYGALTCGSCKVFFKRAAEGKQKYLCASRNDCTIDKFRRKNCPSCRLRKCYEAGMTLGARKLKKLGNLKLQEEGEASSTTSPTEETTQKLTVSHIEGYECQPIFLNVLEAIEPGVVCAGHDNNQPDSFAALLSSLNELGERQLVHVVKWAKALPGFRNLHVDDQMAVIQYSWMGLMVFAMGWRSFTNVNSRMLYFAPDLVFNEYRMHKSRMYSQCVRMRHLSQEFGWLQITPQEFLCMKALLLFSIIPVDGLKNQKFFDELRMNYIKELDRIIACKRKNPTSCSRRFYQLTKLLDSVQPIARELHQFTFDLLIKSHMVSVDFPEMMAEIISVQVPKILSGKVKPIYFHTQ
Assay: qHTS assay to identify small molecule antagonists of the androgen receptor (AR) signaling pathway (AID 743035; active means well fitted inhibition curve with a large enough effect in the signal ratio in the repeat runs, not every such curve was filed as active; the % refers to the signal ratio)
Details: HEK293 AR-UAS-bla, R1881-stimulated, beta-lactamase FRET, 16 h; series mostly up to 58.5 µM
How it was run: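 R1881 agonist challenge of a HEK293 UAS-beta-lactamase AR reporter line in the presence of compound (16 h, 37C); signal taken as FRET fluorescence after 2 h with LiveBLAzer B/G substrate at room temperature.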
With `CCCCNC(=O)NCCCC` the outcome was “inactive”.
In the case of `CC(=O)CC(C)C`, the outcome is reported as “inactive”.
In the case of `CCSC(=O)N(CC(C)C)CC(C)C`, the outcome is reported as “inactive”.
In the case of `O=C1CC2CC1C1CCCC21` (configuration not stated), the outcome is reported as “inactive”.
For `CCN1CCC[C@H]1CNC(=O)c1cc(S(N)(=O)=O)ccc1OC`, the outcome was “inactive”.
With `CC(=O)OCC(CCn1cnc2cnc(N)nc21)COC(C)=O` the outcome was “inactive”.
With `CCn1ccnc1CC1COc2ccccc2O1` (configuration not stated) the outcome was “inactive”.
In the case of `CC(C)(CC(=O)O)C(=O)O`, the outcome is reported as “inactive”.
With `CCCCC/C=C\CCC=O` the outcome was “inactive”.
In the case of `C=C(C)C(=O)OCCCCCCCC(C)C`, the outcome is reported as “inactive”.
With `ClC(Cl)(Br)Br` the outcome was “inactive”.
In the case of `CC(C)(O)C(=O)c1ccccc1`, the outcome is reported as “inactive”.
With `CC(=O)Nc1ccc(S(N)(=O)=O)cc1` the outcome was “inactive”.
For `O=C(O)COc1nn(Cc2ccccc2)c2ccccc12`, the outcome was “inactive”.
With `CCCCOCCOCCOCc1cc2c(cc1CCC)OCO2` the outcome was “inactive”.
With `CC1(C)C(O)C(C)(C)C1O` (configuration not stated) the outcome was “inactive”.
With `NC(=O)COCCN1CCN(C(c2ccccc2)c2ccc(Cl)cc2)CC1` (configuration not stated) the outcome was “inactive”.
In the case of `COc1ccc2c(c1)c(CC(=O)OCC(=O)O)c(C)n2C(=O)c1ccc(Cl)cc1`, the outcome is reported as “inactive”.
In the case of `O=S(O)CO`, the outcome is reported as “inactive”.

Biological target: Androgen receptor (Homo sapiens) (UniProt P10275)
Assay: qHTS assay to identify small molecule agonists of the androgen receptor (AR) signaling pathway (AID 743036; active means well fitted activation curve with a large enough effect in the signal ratio in the repeat runs, with a control signal flat, not every such curve was filed as active; the % refers to the signal ratio)
Details: HEK293 AR-UAS-bla GripTite, beta-lactamase FRET ratio, 16 h; series mostly up to 62.4 µM
How it was run: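 Activation was read as beta-lactamase FRET signal from LiveBLAzer B/G substrate, added for 2 h at room temperature. Before that, GeneBLAzer AR-UAS-bla GripTite (HEK293) cells had 16 h compound exposure at 37C.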
In the case of `CC(=O)CC(C)C`, the outcome is reported as “inactive”.
With `CCSC(=O)N(CC(C)C)CC(C)C` the outcome was “inactive”.
With `N=C(N)c1ccc2cc(OC(=O)c3ccc(N=C(N)N)cc3)ccc2c1` the outcome was “inactive”.
For `O=C1CC2CC1C1CCCC21` (configuration not stated), the outcome was “inactive”.
For `CCN1CCC[C@H]1CNC(=O)c1cc(S(N)(=O)=O)ccc1OC`, the outcome was “inactive”.
For `CC(=O)OCC(CCn1cnc2cnc(N)nc21)COC(C)=O`, the outcome was “inactive”.
In the case of `CCn1ccnc1CC1COc2ccccc2O1` (configuration not stated), the outcome is reported as “inactive”.
With `CC(C)(CC(=O)O)C(=O)O` the outcome was “inactive”.
With `CC(C)(c1ccc(O)cc1)c1ccc(O)cc1` the outcome was “inactive”.
For `C=C(C)C(=O)OCCCCCCCC(C)C`, the outcome was “inactive”.
For `ClC(Cl)(Br)Br`, the outcome was “inactive”.
With `CC(C)(O)C(=O)c1ccccc1` the outcome was “inactive”.
In the case of `CC(=O)Nc1ccc(S(N)(=O)=O)cc1`, the outcome is reported as “inactive”.
For `CCCCOCCOCCOCc1cc2c(cc1CCC)OCO2`, the outcome was “inactive”.
In the case of `OC1CCCCC1c1ccccc1` (configuration not stated), the outcome is reported as “inactive”.

Biological target: Androgen receptor (Homo sapiens) (UniProt P10275)
Assay: qHTS assay to identify small molecule agonists of the androgen receptor (AR) signaling pathway using the MDA cell line (AID 743040; further: nearly all actives have a fitted effect of over 20% in size; further: potency means the concentration at half of the fitted maximal effect)
Details: MDA-kb2 AR-luc cells, MMTV luciferase, 16 h; series mostly up to 70.3 µM
How it was run: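 Luciferase read-out, ONE-Glo, 30 min RT. Cells: MDA-kb2 AR-luc, MMTV promoter with AR and GR response elements. Compound exposure 16 h, 37C, 0% CO2, after 5 h pre-incubation. qHTS agonist mode.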
For `CCCCNC(=O)NCCCC`, the Potency was “inactive”.
With `CC(=O)CC(C)C` the Potency was “inactive”.
With `CCSC(=O)N(CC(C)C)CC(C)C` the Potency was “inactive”.
In the case of `N=C(N)c1ccc2cc(OC(=O)c3ccc(N=C(N)N)cc3)ccc2c1`, the Potency is reported as “inactive”.
In the case of `O=C1CC2CC1C1CCCC21` (configuration not stated), the Potency is reported as 54.5 µM (active).
For `CCN1CCC[C@H]1CNC(=O)c1cc(S(N)(=O)=O)ccc1OC`, the Potency was “inactive”.
With `CC(=O)OCC(CCn1cnc2cnc(N)nc21)COC(C)=O` the Potency was “inactive”.
With `CCn1ccnc1CC1COc2ccccc2O1` (configuration not stated) the Potency was “inactive”.
For `CC(C)(CC(=O)O)C(=O)O`, the Potency was “inactive”.
With `CC(C)(c1ccc(O)cc1)c1ccc(O)cc1` the Potency was “inactive”.
In the case of `C=C(C)C(=O)OCCCCCCCC(C)C`, the Potency is reported as “inactive”.
With `ClC(Cl)(Br)Br` the Potency was “inactive”.
In the case of `CC(C)(O)C(=O)c1ccccc1`, the Potency is reported as “inactive”.
In the case of `CC(=O)Nc1ccc(S(N)(=O)=O)cc1`, the Potency is reported as “inactive”.
With `O=C(O)COc1nn(Cc2ccccc2)c2ccccc12` the Potency was “inactive”.
With `CCCCOCCOCCOCc1cc2c(cc1CCC)OCO2` the Potency was “inactive”.
For `CC1(C)C(O)C(C)(C)C1O` (configuration not stated), the Potency was “inactive”.
With `NC(=O)COCCN1CCN(C(c2ccccc2)c2ccc(Cl)cc2)CC1` (configuration not stated) the Potency was “inactive”.
For `COc1ccc2c(c1)c(CC(=O)OCC(=O)O)c(C)n2C(=O)c1ccc(Cl)cc1`, the Potency was “inactive”.
For `OC1CCCCC1c1ccccc1` (configuration not stated), the Potency was “inactive”.
In the case of `O=S(O)CO`, the Potency is reported as “inactive”.

Tested on: not listed separately
Assay: qHTS assay to identify small molecule antagonists of the androgen receptor (AR) signaling pathway using the MDA cell line - cell viability counter screen (AID 743041; further: nearly all actives have a fitted effect of over 45% in size)
Details: MDA-kb2 viability, CellTiter-Fluor, 16 h, cells co-treated with R1881 androgen agonist; series mostly up to 70.3 µM
How it was run: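 Cytotoxicity counter screen: MDA-kb2 AR-luc cells, compound + R1881, 16 h, 37C, 0% CO2; CellTiter-Fluor added at 15.5 h, fluorescence read after 30 min.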
With `CCCCNC(=O)NCCCC` the Potency was “inactive”.
In the case of `CCCN(CCC)CCc1cccc2c1CC(=O)N2`, the Potency is reported as “inactive”.
In the case of `CC(=O)CC(C)C`, the Potency is reported as “inactive”.
With `CCSC(=O)N(CC(C)C)CC(C)C` the Potency was “inactive”.
For `N=C(N)c1ccc2cc(OC(=O)c3ccc(N=C(N)N)cc3)ccc2c1`, the Potency was “inactive”.
For `O=C1CC2CC1C1CCCC21` (configuration not stated), the Potency was “inactive”.
In the case of `O=c1n(CCO)c(=O)n(CCO)c(=O)n1CCO`, the Potency is reported as “inactive”.
In the case of `O=C(O)CN(CCOCCOCCN(CC(=O)O)CC(=O)O)CC(=O)O`, the Potency is reported as “inactive”.
With `CCN1CCC[C@H]1CNC(=O)c1cc(S(N)(=O)=O)ccc1OC` the Potency was “inactive”.
For `COCCc1ccc(OCC(O)CNC(C)C)cc1` (configuration not stated), the Potency was “inactive”.
For `CC(=O)OCC(CCn1cnc2cnc(N)nc21)COC(C)=O`, the Potency was “inactive”.
With `CCn1ccnc1CC1COc2ccccc2O1` (configuration not stated) the Potency was “inactive”.
For `CC1(C)CO[C@@H](CC(=O)O)CN1`, the Potency was “inactive”.
In the case of `CC(C)(CC(=O)O)C(=O)O`, the Potency is reported as “inactive”.
For `CCCCC/C=C\CCC=O`, the Potency was “inactive”.
For `O=C1CCCN1C1CCCCC1`, the Potency was “inactive”.
For `CC(C)(c1ccc(O)cc1)c1ccc(O)cc1`, the Potency was “inactive”.
In the case of `C=C(C)C(=O)OCCCCCCCC(C)C`, the Potency is reported as “inactive”.
For `ClC(Cl)(Br)Br`, the Potency was “inactive”.
In the case of `COC(=O)c1cc(C(=O)OC)cc(S(=O)(=O)O)c1`, the Potency is reported as “inactive”.
In the case of `CC/C=C\CCOC(C)=O`, the Potency is reported as “inactive”.
With `CC(=O)OCC(=O)[C@@]1(O)CC[C@H]2[C@@H]3CCC4=CC(=O)CC[C@]4(C)[C@H]3C(=O)C[C@@]21C` the Potency was “inactive”.
For `N[C@H]1CN(c2c(F)cc3c(=O)c(C(=O)O)cn(C4C[C@H]4F)c3c2Cl)CC12CC2` (some centres not stated), the Potency was “inactive”.
For `C[C@H]1C[C@@H](O)CC(C)(C)C1`, the Potency was “inactive”.
In the case of `CC(=O)N(CC(O)CO)c1c(I)c(C(=O)NCCO)c(I)c(C(=O)NCC(O)CO)c1I` (configuration not stated), the Potency is reported as “inactive”.
In the case of `CC(C)(O)C(=O)c1ccccc1`, the Potency is reported as “inactive”.
In the case of `CC(=O)Nc1ccc(S(N)(=O)=O)cc1`, the Potency is reported as “inactive”.
For `C[N+](C)(C)CCCCCC[N+](C)(C)C`, the Potency was “inactive”.
With `O=C(O)COc1nn(Cc2ccccc2)c2ccccc12` the Potency was “inactive”.
For `CCCCOCCOCCOCc1cc2c(cc1CCC)OCO2`, the Potency was “inactive”.
For `CC1(C)C(O)C(C)(C)C1O` (configuration not stated), the Potency was “inactive”.
With `NC(=O)COCCN1CCN(C(c2ccccc2)c2ccc(Cl)cc2)CC1` (configuration not stated) the Potency was “inactive”.
With `COc1ccc2c(c1)c(CC(=O)OCC(=O)O)c(C)n2C(=O)c1ccc(Cl)cc1` the Potency was “inactive”.
In the case of `CCN(Cc1ccncc1)C(=O)C(CO)c1ccccc1` (configuration not stated), the Potency is reported as “inactive”.
For `CCc1nccnc1CC`, the Potency was “inactive”.
In the case of `OC1CCCCC1c1ccccc1` (configuration not stated), the Potency is reported as “inactive”.
For `O=S(O)CO`, the Potency was “inactive”.
